This is an account of results in ChEMBL document CHEMBL3988442, “University of Dundee, Small-Polar-MMV Screening Library” (2021).

This assay concerns the target AMP-activated protein kinase, AMPK (Homo sapiens) (UniProt P54646+O43741+P54619+Q9UGJ0+Q9Y478+Q13131+Q9UGI9). The assay can be described thus: AMP-dependent Kinase enzyme assay. An in vitro enzyme assay that detects ADP turnover that is directly proportional to AMPK activity. This uses naive AMPK that is activated during the assay with MK-8722. Type of assay: functional. Also on record: scale not given: direction of the effect not stated beside the values. As to conditions: 30 µM.
`CN(C)CC(O)Cn1cc(NCc2ccc(Br)cc2)cn1` (stereo not given): the Percent Effect was -39.9%. Turning to `COCCC(=O)N1CCCC(CCc2ccc(F)c(F)c2)C1` (stereo not given), the Percent Effect was 8.62%.

For the compound `CCC1c2ccccc2CCN1CCCS(C)(=O)=O` (stereo not given), the Percent Effect was -1.94%. With `CCC(=O)Nc1cccc(OCC(=O)N2CC=CC2C(C)C)c1` (stereo not given), the Percent Effect is -4.81%. For `CC(C)N(C)S(=O)(=O)c1ccc2c(c1)CCN(C(=O)c1cnccn1)C2`, the Percent Effect is 0.361%. With `Cc1cnn(CCNCC(=O)N2CCN(c3ccccn3)CC2)c1` the figure was -14.7%; with `CCC1(CC)CC(=O)N(CC(O)c2cccc(F)c2)C1=O` (stereo not given), 12.2%; with `COCC[C@]1(O)CCN(CC(=O)NCc2ccccn2)C[C@H]1C`, 9.06%.

As for `CCc1nn(C)c(Cl)c1CN(CC)Cc1cnn(CC)c1`, the Percent Effect was determined as 1.72%. For `CC(=O)N[C@H]1CCO[C@@H](c2cccc(NC(=O)C(C)(C)C)c2)C1`, the Percent Effect was 7.76%. `NC(=O)C(NC1CCN(CC2CCCCC2)CC1)c1ccccc1` (stereo not given): the Percent Effect is 0.144%. Next, `CC(=O)N1CCc2c(nc(N(C)C)nc2NCCCn2ccnc2C)C1`: 7.72%; `CNC(=O)c1cn2cc(-c3cccc(Cl)c3)n(CC=C(C)C)c(=O)c2n1`: 2.79%. As to `Cn1cc(N2CCN(c3ccc(C#N)c(Cl)c3)CC2=O)cn1`, the Percent Effect is -3.11%. With `CCN(CC(=O)NC)C(=O)c1sc(Cc2ccccc2)nc1C` the figure was -3.98%; with `CC(C)Oc1ncccc1CNC(=O)NC(C)c1cccs1` (stereo not given), -3.91%. As for `CN1CC2(CCN(C(=O)CCCOCc3ccccc3)C2)OC1=O` (stereo not given), the Percent Effect worked out at 9.85%. Take `COc1ccc(C(C)NCCC(N)=O)cc1F` (stereo not given): the Percent Effect is -6.1%. As for `Cc1nc(CNC(=O)c2cc(COc3ccccc3)[nH]n2)n[nH]1`, the Percent Effect was found to be 7.31%.

As for `CN(Cc1cc(Br)cn1C)C(=O)Cc1cccc(O)c1`, the Percent Effect was -0.828%. Regarding `O=C(Cc1c(F)cccc1Cl)Nc1cc(N2CCOCC2)ncn1`, the Percent Effect was 5.35%. With `COCCn1ccnc1C1CCCN(C(=O)CSc2nnc(C)o2)C1` (stereo not given) the figure was 1.51%; with `C[C@@H]1CN(c2cccnn2)CC[C@@]1(O)C1CCOCC1`, 2.06%; with `Cc1c(Br)cccc1C(=O)Nc1cc(C(N)=O)n(C)c1`, 3.87%.

In the case of `O=C(NCC(O)Cc1ccccc1)c1ccc2[nH]c(=O)[nH]c2c1` (stereo not given), the Percent Effect was 11.7%. On to `COc1ccc(CC2(CO)CCN(c3cc(C(N)=O)ccn3)CC2)cc1`, for which the Percent Effect turned out to be 8.7%. As for `CC1CCN(CC(=O)N(C)CCc2noc(C3CC3)n2)C1=O` (stereo not given), the Percent Effect is -1.6%. As for `CCNc1ncc(CN2CCOC(Cc3cccc(OC)c3)C2)cn1` (stereo not given), the Percent Effect came to 0.956%. As for `COC(=O)c1ccoc1CN(C)CC(=O)NC1CC1`, the Percent Effect is -3.6%.

Turning to `CNC(=O)Cc1ccc(NC(=O)NCc2ncc(C)s2)cc1`, the Percent Effect is -2.7%. As for `O=C(Nc1cn[nH]c1)NC1CCN(c2ccccc2OC(F)F)C1` (stereo not given), the Percent Effect was -1.4%. Take `CCCN(CCc1ccccn1)C(=O)Cn1cnnn1`: the Percent Effect came out at 4.35%. Take `Cc1cc(C)n(C2CN(C(=O)c3cn4ccsc4n3)C2)n1`: the Percent Effect is -4.27%. Take `COc1ccc(C2CN(c3ncccn3)CCN2C(C)=O)cc1` (stereo not given): the Percent Effect worked out at 21.2%. `CC(=O)Nc1ccc(Oc2cc(C)nc(C3CCNCC3)c2)cc1`: the Percent Effect stood at 0.11%. With `CCC(O)CN1CCN(C(=O)CCSC)CC1` (stereo not given) the figure was -2.43%. On to `Cc1ccc(NC(=O)CN[C@H](C(N)=O)C(C)C)cc1F`, for which the Percent Effect is -14.9%. Consider `COc1ccc(CCn2cnc(C#N)n2)cc1`, for which the Percent Effect is -6.21%.

For the compound `COCCC(=O)Nc1nc2c(OC)cc(F)cc2s1`, the Percent Effect was -1.47%.

For the compound `COc1ccc(-c2cnc(CN(CC(N)=O)C3CCCC3)o2)cc1`, the Percent Effect was -2.59%.
